Measurements taken from the supplement of paper PMC10849652.
Targets with a hit are over-represented here; the source holds about 8,800 in all. About 0.5% of all pairs of compound and target were hits. A number with no mark means an inactive call.

Experiments:
Assay in all cases: log2 fold change, soluble protein after heating vs DMSO (PISA); higher = thermal stabilisation; K562 lysate, 10 uM; active = over 0.2 and 3.5 SD of the protein, either way, in both replicates (recomputed)
erlotinib = compound: C#Cc1cccc(Nc2ncnc3cc(OCCOC)c(OCCOC)cc23)c1 [erlotinib]
Summary of the method: (§1)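 Following dounce homogenisation of K562 pellets in PBS pH 7.4 with 1 mM MgCl2, crude extract at 1 mg/mL protein was incubated for 30 min with 10 μM compound. Aliquots were then heated for 3 min over 48°C-58°C and pooled, NP-40 was added to 0.5% at 4°C, and soluble protein was recovered as the supernatant at 21,000xg for 90 min. Channel-sum-equalised TMTpro 16plex LC-MS/MS quantified this protein. Each value, from duplicates, is a log-two fold change in thermal stability relative to solvent controls.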

[1] = compound: C/C(=N\NC(=O)C1=CC(=CC=C1)S(=O)(=O)N2CCOCC2)/C3=C(C=CC(=C3)Cl)O
Summary of the method: as §1

[2] = compound: C1=CC(=CC=C1C2=NC3=C(N2)C=C(C=C3)C(=O)N)OC4=CC=C(C=C4)Cl
Summary of the method: as §1

[3] = compound: C1=CC2=C(C=CC(=C2)/C=C\3/C(=O)NC(=NCC4=CC=CS4)S3)N=C1
Summary of the method: as §1

[4] = compound: C1=CC2=NC=CN=C2C=C1/C=C/3\C(=O)NC(=O)S3
Summary of the method: as §1

[5] = compound: C1=CC=C(C=C1)C2=NC(=C(N2)C3=CC=NC=C3)C4=CC(=C(C=C4)Cl)O
Summary of the method: as §1

[6] = compound: C1=CC=C2C(=C1)C3=NNC4=CC=CC(=C43)C2=O
Summary of the method: as §1

[7] = compound: C1CCN(C1)C(=O)NC2=CC=CC(=C2)NC3=NC=C(C(=N3)NCCC4=CN=CN4)Br
Summary of the method: as §1

[8] = compound: C1CN(CCC1(CC2=CC=C(C=C2)Cl)N)C3=NC=NC4=C3C=CN4
Summary of the method: as §1

IRAK-1-4 Inhibitor I = compound: C1COCCN1CCN2C3=CC=CC=C3N=C2NC(=O)C4=CC(=CC=C4)[N+](=O)[O-] [IRAK-1-4 Inhibitor I]
Summary of the method: as §1

ibrutinib = compound: C=CC(=O)N1CCC[C@@H](n2nc(-c3ccc(Oc4ccccc4)cc3)c3c(N)ncnc32)C1 [ibrutinib]
Summary of the method: as §1

[9] = compound: CC(=O)c1cnc2ccc(-c3cc(Cl)c(O)c(Cl)c3)nc2c1N[C@H]1CC[C@H](CN(C)C)CC1
Summary of the method: as §1

ralimetinib = compound: CC(C)(C)Cn1c(N)nc2ccc(-c3[nH]c(C(C)(C)C)nc3-c3ccc(F)cc3)nc21 [ralimetinib]
Summary of the method: as §1

[10] = compound: CC(C)(O)CC(=O)NCCn1ccc2ncnc(Nc3ccc(Oc4cccc(C(F)(F)F)c4)c(Cl)c3)c21
Summary of the method: as §1

[11] = compound: CC(C)C1=C2N=C(C=C(N2N=C1)NCC3=CC=CC=C3)NCCCCCCN
Summary of the method: as §1

[12] = compound: CC1=C(C(CC(=O)N1)C2=CC=C(C=C2)C(F)(F)F)C(=O)NC3=C(C=C4C(=C3)C=NN4)F
Summary of the method: as §1

[13] = compound: CC1=C(C2=C(C=C1)C(=O)C3=CC=CC=C3N2CCCN)C
Summary of the method: as §1

[14] = compound: CC1=C(C=C(C=C1)NC(=O)C2=CC(=CC=C2)C(C)(C)C#N)NC3=CC4=C(C=C3)N=CN(C4=O)C
Summary of the method: as §1

[15] = compound: CC1=C(C=C(C=C1)NC(=O)C2=CC(=CC=C2)N(C)C)NC(=O)C3=CC=C(C=C3)O
Summary of the method: as §1

[16] = compound: CC1=CC=C(C=C1)SC2=C3C=C(SC3=CN=C2)C(=O)N
Summary of the method: as §1

Sequence of UniProt Q9UBB9 (Q9UBB9 whole entry, looked up): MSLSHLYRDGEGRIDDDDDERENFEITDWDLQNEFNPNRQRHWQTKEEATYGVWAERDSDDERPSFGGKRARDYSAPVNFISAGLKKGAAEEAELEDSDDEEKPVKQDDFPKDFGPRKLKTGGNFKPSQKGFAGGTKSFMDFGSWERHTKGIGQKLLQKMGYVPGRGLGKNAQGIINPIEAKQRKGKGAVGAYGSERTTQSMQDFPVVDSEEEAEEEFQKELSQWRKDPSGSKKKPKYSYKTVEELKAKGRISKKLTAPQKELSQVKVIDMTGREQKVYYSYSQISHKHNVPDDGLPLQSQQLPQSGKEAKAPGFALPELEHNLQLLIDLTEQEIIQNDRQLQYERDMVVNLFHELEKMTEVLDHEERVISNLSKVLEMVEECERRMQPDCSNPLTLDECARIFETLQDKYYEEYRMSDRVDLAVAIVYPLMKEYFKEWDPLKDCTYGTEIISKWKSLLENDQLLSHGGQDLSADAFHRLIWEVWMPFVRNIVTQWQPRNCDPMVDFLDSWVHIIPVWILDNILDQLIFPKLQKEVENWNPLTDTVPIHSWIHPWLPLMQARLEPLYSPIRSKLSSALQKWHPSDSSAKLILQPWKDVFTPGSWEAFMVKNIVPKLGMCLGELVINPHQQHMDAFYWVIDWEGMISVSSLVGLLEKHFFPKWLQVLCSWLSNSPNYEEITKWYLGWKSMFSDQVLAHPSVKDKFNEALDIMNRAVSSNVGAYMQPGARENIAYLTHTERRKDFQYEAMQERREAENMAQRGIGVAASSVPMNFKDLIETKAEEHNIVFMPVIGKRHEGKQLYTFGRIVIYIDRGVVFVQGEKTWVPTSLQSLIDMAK
Sequence of UniProt O43399 (O43399 whole entry, looked up): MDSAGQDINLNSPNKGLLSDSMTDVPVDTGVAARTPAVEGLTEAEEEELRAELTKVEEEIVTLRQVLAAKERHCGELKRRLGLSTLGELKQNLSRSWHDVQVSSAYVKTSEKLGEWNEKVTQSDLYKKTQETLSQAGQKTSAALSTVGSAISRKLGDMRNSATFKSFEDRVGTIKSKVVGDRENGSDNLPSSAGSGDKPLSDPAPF
Sequence of UniProt Q14139 (Q14139 whole entry, looked up): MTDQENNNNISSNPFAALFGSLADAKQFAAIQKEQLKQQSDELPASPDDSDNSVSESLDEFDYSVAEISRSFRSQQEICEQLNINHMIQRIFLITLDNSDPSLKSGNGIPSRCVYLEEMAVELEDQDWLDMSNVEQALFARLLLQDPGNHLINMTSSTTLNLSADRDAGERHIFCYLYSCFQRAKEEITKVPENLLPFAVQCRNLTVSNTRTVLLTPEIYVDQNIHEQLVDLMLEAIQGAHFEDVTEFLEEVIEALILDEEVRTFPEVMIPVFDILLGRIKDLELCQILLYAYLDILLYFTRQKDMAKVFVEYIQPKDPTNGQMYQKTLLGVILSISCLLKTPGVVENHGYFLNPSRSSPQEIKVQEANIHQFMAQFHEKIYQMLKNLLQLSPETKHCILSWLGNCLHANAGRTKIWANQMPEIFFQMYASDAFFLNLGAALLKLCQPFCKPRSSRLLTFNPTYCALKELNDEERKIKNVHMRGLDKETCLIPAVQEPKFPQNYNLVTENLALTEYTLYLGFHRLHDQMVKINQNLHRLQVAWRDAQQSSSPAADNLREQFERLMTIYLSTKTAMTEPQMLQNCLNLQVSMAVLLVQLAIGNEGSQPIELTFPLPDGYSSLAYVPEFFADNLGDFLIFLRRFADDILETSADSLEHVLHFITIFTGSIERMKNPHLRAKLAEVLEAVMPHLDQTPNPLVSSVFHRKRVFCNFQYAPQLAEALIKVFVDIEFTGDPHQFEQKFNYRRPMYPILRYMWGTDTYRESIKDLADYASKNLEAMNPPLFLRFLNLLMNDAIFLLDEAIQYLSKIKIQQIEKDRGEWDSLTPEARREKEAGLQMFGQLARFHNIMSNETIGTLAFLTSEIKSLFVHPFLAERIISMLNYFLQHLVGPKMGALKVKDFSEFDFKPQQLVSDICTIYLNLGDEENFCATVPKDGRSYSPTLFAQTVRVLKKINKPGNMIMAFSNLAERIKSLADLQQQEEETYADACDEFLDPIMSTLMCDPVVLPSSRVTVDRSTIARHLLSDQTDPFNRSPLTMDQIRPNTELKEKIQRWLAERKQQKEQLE
Sequence of UniProt O95801 (O95801 whole entry, looked up): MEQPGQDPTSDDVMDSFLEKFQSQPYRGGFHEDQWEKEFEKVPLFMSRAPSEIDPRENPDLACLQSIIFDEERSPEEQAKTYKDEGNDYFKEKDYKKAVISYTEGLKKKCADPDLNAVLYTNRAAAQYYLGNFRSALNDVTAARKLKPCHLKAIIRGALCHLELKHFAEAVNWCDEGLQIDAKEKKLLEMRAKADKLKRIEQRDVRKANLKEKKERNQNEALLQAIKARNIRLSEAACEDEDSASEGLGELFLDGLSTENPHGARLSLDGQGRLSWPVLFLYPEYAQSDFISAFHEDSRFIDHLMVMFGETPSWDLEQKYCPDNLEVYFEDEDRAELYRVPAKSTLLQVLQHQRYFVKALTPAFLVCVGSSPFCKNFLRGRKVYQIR
Sequence of UniProt Q9P0S9 (Q9P0S9 whole entry, looked up): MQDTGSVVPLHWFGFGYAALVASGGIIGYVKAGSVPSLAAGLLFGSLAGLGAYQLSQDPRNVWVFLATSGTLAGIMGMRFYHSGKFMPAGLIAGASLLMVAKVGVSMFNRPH
Sequence of UniProt Q8WVT3 (Q8WVT3 whole entry, looked up): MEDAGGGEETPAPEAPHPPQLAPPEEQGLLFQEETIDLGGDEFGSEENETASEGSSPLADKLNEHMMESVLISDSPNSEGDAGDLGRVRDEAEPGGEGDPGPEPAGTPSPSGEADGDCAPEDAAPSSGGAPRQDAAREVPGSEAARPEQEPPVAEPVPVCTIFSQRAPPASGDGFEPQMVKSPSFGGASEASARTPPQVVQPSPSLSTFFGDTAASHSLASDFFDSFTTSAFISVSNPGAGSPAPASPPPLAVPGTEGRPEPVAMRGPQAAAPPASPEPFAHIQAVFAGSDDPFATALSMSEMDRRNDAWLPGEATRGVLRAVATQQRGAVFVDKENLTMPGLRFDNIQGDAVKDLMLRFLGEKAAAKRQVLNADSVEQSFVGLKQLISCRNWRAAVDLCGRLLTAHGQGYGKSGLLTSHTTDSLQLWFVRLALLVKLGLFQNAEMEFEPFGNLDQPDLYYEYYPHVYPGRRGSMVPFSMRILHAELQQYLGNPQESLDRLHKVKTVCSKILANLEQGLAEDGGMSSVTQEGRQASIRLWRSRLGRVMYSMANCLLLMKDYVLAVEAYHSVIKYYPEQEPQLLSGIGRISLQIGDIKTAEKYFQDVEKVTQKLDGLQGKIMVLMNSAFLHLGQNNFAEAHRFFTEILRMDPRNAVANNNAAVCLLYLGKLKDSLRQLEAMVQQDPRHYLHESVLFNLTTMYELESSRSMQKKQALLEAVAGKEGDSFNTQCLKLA
Sequence of UniProt Q9NUQ7 (Q9NUQ7 whole entry, looked up): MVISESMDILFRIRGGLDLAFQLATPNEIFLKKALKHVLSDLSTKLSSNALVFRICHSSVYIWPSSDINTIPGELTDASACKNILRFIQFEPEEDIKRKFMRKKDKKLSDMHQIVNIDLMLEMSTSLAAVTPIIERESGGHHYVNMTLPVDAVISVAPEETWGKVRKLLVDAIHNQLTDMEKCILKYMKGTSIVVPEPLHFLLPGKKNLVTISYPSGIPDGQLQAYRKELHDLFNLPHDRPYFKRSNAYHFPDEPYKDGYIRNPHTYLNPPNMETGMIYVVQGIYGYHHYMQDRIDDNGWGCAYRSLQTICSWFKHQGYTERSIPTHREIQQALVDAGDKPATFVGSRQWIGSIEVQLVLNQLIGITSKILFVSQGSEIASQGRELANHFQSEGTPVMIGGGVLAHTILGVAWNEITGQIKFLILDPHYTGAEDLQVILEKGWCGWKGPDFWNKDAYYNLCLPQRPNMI
Sequence of UniProt Q9Y4P3 (Q9Y4P3 whole entry, looked up): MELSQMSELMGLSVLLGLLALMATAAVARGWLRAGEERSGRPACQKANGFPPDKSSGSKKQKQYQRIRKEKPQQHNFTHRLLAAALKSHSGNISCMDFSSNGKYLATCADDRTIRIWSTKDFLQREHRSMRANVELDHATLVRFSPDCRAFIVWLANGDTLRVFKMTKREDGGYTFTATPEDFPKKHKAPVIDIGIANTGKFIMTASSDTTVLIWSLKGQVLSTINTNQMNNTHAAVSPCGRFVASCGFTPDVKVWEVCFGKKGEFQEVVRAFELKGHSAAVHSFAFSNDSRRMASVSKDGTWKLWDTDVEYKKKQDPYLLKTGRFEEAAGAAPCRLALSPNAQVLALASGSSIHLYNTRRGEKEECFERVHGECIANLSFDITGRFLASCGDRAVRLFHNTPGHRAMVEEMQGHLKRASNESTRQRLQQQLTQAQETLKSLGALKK
Sequence of UniProt Q9Y5K5 (Q9Y5K5 whole entry, looked up): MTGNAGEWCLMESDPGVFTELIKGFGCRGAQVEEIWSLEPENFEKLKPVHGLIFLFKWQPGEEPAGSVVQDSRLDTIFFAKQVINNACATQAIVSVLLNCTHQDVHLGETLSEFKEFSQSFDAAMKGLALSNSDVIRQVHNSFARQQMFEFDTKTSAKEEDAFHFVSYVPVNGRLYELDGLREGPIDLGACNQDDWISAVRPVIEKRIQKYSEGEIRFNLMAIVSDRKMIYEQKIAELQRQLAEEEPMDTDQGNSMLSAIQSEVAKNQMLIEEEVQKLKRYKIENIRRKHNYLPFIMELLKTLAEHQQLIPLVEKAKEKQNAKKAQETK

| Target | log2 fold change (erlotinib) | log2 fold change [1] | log2 fold change [2] | log2 fold change [3] | log2 fold change [4] | log2 fold change [5] | log2 fold change [6] | log2 fold change [7] | log2 fold change [8] | log2 fold change (IRAK-1-4 Inhibitor I) | log2 fold change (ibrutinib) | log2 fold change [9] | log2 fold change (ralimetinib) | log2 fold change [10] | log2 fold change [11] | log2 fold change [12] | log2 fold change [13] | log2 fold change [14] | log2 fold change [15] | log2 fold change [16] |
| --- | --- | --- | --- | --- | --- | --- | --- | --- | --- | --- | --- | --- | --- | --- | --- | --- | --- | --- | --- | --- |
| UBR3 isoform 4 (UniProt Q6ZT12) | 0.016 | 0.044 | 0.016 | 0.027 | 0.005 | 0.005 | -0.07 | -0.063 | 0.032 | -0.007 | -0.002 | -0.023 | 0.107 | -0.009 | 0.005 | 0.006 | -0.055 | -0.016 | 0.013 | 0.021 |
| TPD52L2 isoform 7 (UniProt O43399) | -0.044 | -0.028 | 0.085 | 0.015 | 0 | 0.017 | 0.036 | 0.029 | -0.004 | -0.031 | -0.016 | 0.017 | -0.013 | 0.01 | -0.013 | 0.023 | -0.024 | 0.007 | -0.006 | -0.001 |
| TTC27 (UniProt Q6P3X3) | 0.017 | 0.018 | -0.043 | 0.004 | 0.007 | -0.014 | -0.028 | -0.015 | 0.006 | -0.013 | -0.025 | 0.017 | -0.012 | 0.046 | 0.02 | 0 | -0.011 | -0.012 | 0.034 | 0.042 |
| UBAP2 (UniProt Q5T6F2) | -0.02 | -0.02 | 0.032 | 0.01 | 0.022 | -0.159 | 0.016 | -0.009 | 0.001 | 0.016 | 0.014 | 0.009 | -0.044 | -0.067 | 0.008 | 0.03 | 0.006 | -0.474 (active) | -0.026 | -0.019 |
| UFSP2 (UniProt Q9NUQ7) | -0.04 | -0.034 | 0.028 | 0.098 | -0.015 | -0.042 | -0.055 | -0.026 | -0.037 | 0.023 | 0.004 | -0.005 | 0.023 | -0.004 | -0.023 | 0.01 | 0.005 | -0.036 | -0.003 | -0.006 |
| TRAPPC12 (UniProt Q8WVT3) | -0.049 | -0.01 | -0.048 | -0.047 | -0.018 | -0.005 | -0.061 | -0.003 | -0.005 | 0.027 | 0.001 | -0.011 | 0.064 | 0.02 | -0.014 | -0.022 | -0.003 | 0.008 | -0.001 | 0.009 |
| UBE4A isoform 2 (UniProt Q14139) | 0.031 | 0.091 | 0.023 | 0.013 | -0.023 | -0.021 | -0.082 | -0.028 | 0.035 | 0.004 | -0.025 | 0.018 | 0.038 | -0.038 | -0.023 | 0.03 | 0.019 | -0.009 | 0.034 | -0.009 |
| TTC4 (UniProt O95801) | 0.01 | 0.013 | 0.001 | 0.003 | 0.005 | 0.007 | -0.038 | -0.029 | 0.025 | -0.008 | 0.002 | 0.015 | 0.005 | 0.011 | 0.03 | -0.029 | -0.033 | 0.026 | 0.029 | 0 |
| TUBGCP2 isoform 4 (UniProt Q9BSJ2) | 0.036 | -0.048 | 0.012 | 0.025 | 0.014 | -0.005 | -0.029 | -0.014 | 0.004 | -0.041 | -0.001 | 0.042 | -0.007 | -0.016 | -0.006 | 0.011 | -0.023 | 0.035 | 0.048 | -0.017 |
| TMEM14C (UniProt Q9P0S9) | 0.027 | -0.201 | 0.046 | -0.011 | -0.039 | 0.022 | 0.063 | -0.177 | -0.042 | 0.064 | 0.04 | 0.085 | 0.129 | -0.077 | -0.135 | -0.047 | -0.146 | 0.048 | 0.007 | 0.152 |
| TELO2 (UniProt Q9Y4R8) | 0.023 | 0.006 | -0.035 | 0.025 | 0.048 | 0 | 0.011 | -0.031 | 0.002 | 0.009 | -0.023 | 0 | 0.019 | -0.052 | 0.002 | 0.029 | -0.015 | 0.006 | 0.014 | 0.017 |
| TFIP11 (UniProt Q9UBB9) | -0.026 | -0.099 | -0.082 | -0.025 | -0.027 | 0.023 | -0.036 | -0.008 | 0.074 | -0.016 | 0.059 | 0.001 | 0.023 | 0.008 | -0.022 | 0 | -0.034 | 0.016 | 0.031 | -0.003 |
| TBL2 (UniProt Q9Y4P3) | -0.019 | 0.061 | -0.027 | 0.061 | -0.023 | 0.038 | -0.06 | -0.027 | 0.001 | -0.022 | 0.014 | 0.059 | 0.005 | -0.001 | 0 | 0.045 | 0.031 | -0.008 | 0.03 | 0.05 |
| UCHL5 isoform 3 (UniProt Q9Y5K5) | -0.015 | -0.012 | 0.015 | -0.018 | 0.01 | -0.005 | 0.001 | 0 | -0.014 | -0.018 | 0 | -0.001 | 0.01 | -0.008 | 0.015 | 0.014 | 0.011 | -0.029 | 0.004 | 0.012 |
| TOE1 (UniProt Q96GM8) | -0.035 | -0.064 | 0.006 | 0.036 | 0.054 | -0.021 | -0.024 | 0 | -0.035 | -0.021 | 0.011 | -0.001 | 0.007 | 0.003 | 0.008 | -0.061 | -0.023 | -0.02 | 0.014 | 0.011 |
